According to PubChem BioAssay (NCATS):
Records with an inconclusive call do not appear. The source made the active and inactive calls. The call rests on the fitted dose curve; in most records, active means well fitted inhibition curve with a large enough effect; inconclusive means small, poorly fitted or top-dose-only effect; inactive means flat fitted curve, though single readings scatter. Peptide text beside a SMILES is read from it.

These compounds were tested on CRL-7250 (assay: qHTS assay to identify novel small-molecules to repurpose for Merkel cell carcinoma treatment (AID 1296009; further: nearly all actives have a fitted effect of over 60% in size)). Details: MCC and control cell lines, CellTiter-Glo viability, 72 h; series mostly up to 92 µM; activity change, negative = cytotoxicity: at the top concentration.
Method in brief: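 Cell viability measured by CellTiter-Glo following 72 hr compound treatment at 37 degree celsius, with NPC and MIPE libraries tested in 8- and 11-point concentration series.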

| Compound | outcome |
| --- | --- |
| Cc1c(C)c(NCC(=O)N(C)C2CCN(Cc3ccc(C(N)=O)cc3)CC2)c(C)c(C)c1N | inactive |
| CC1=CC2/C=C(\C)CCC(O)C(=O)C(O)CC(=O)C23C(=O)NC(CC(C)C)C3C1C (stereo not drawn) | inactive [at 17.4 µM] |
| CC(C)CC(=O)OC[C@@]1(O)C[C@@]23CC[C@H]4[C@@](C)(CCC[C@@]4(C)C(=O)O)[C@@H]2CC[C@@H]1C3 | inactive [at 17.4 µM] |
| COc1ccccc1N1CCN(CC(C(=O)NC(C)(C)C)c2ccccc2)CC1 (stereo not drawn) | inactive |
| O=S(=O)(Nc1ccccn1)c1ccc(N=Cc2c(O)[nH]c3ccc4ncsc4c23)cc1 | inactive [at 9.27 µM] |
| COc1c(C(C)C)c(O)c(O)c2c1C(OC)[C@H]1OC(=O)[C@@]23CCCC(C)(C)[C@H]13 (stereo partly drawn) | inactive |
| C=C1C(=O)OC2CC(C)=C(C(C)CCCO)C(O)C12 (stereo not drawn) | inactive |
| CC(C)=CCC[C@](C)(O[C@@H]1O[C@H](CO[C@@H]2OC[C@H](O)[C@H](O)[C@H]2O)[C@@H](O)[C@H](O)[C@H]1O)[C@H]1CC[C@]2(C)[C@@H]1[C@H](O)C[C@@H]1[C@@]3(C)CC[C@H](O[C@@H]4O[C@H](CO)[C@@H](O)[C@H](O)[C@H]4O[C@@H]4O[C@H](CO)[C@@H](O)[C@H](O)[C@H]4O)C(C)(C)[C@@H]3CC[C@]12C | inactive [at 17.4 µM] |
| CC(C)=C1CC2C(CCC2(C)O)C(C)(O)CC1=O (stereo not drawn) | inactive |
| N#CC1C(=O)N=C(c2cc(Cl)ccc2O)C=C1c1cc(OCc2ccccc2)cc(OCc2ccccc2)c1 (stereo not drawn) | inactive |
| CCN[C@@H]1C[C@H](N)[C@@H](O[C@H]2OC(CN)=CC[C@H]2N)[C@H](O)[C@H]1O[C@H]1OC[C@](C)(O)[C@H](NC)[C@H]1O | inactive [at 17.4 µM] |
| CCOc1ccc(C(Nc2ccccn2)c2ccc3ccc(C)nc3c2O)cc1C (stereo not drawn) | inactive |
| CC(O)CCC1C(CO[C@@H]2O[C@H](CO)[C@@H](O)[C@H](O)[C@H]2O)CC(O)CC1(C)C (stereo partly drawn) | inactive |
| CC(=O)O[C@@H](C[C@@H]1C=C(C)C(=O)O1)[C@H](C)[C@H]1CCC2[C@@]3(C)CC[C@H](O[C@@H]4O[C@H](CO)[C@@H](O)[C@H](O)[C@H]4O[C@@H]4O[C@@H](C)[C@H](O)[C@@H](O)[C@H]4O)C(C)(C)C3CC[C@@]2(C)[C@@]12COC(=O)C2 (stereo partly drawn) | inactive [at 9.27 µM] |
| Cc1ccc(-c2ccc3c(ccc4sc5c(c43)NC[C@@H](C)NC5=O)n2)cn1 | inactive |
| Nc1c(-c2ccccc2)nc(Cl)c2c(O)n[nH]c(=O)c12 | inactive |
| CC1=C(CO)CC(C(C)C2CCC3C4CC=C5CC(OC6OC(COC7OC(CO)C(O)C(O)C7O)C(O)C(O)C6O)CC(O)C5(C)C4CCC23C)OC1=O (stereo not drawn) | inactive [at 17.4 µM] |

| Compound | outcome |
| --- | --- |
| CC(C)C[C@H](CC(=O)NO)C(=O)N[C@H](C(=O)N[C@@H](C)C(=O)NCCN)C(C)(C)C | inactive [at 9.27 µM] |
| C/C(=C\CCC1(C)C2CC3C(C2)C31C)C(=O)O (stereo not drawn) | inactive |
| C[C@@H](O)[C@H](N)C(=O)N1CCC[C@H]1C(=O)N1CCC[C@H]1C(=O)N[C@H](C(N)=O)[C@@H](C)O (H-TPPT-NH2) | inactive [at 9.27 µM] |
| O=C(O)c1cc(C(F)(F)F)ccc1N1CC[C@H](OCc2ccccn2)C1 | inactive |
| O=C(O[C@@H]1O[C@H](CO)[C@@H](O)[C@H](O)[C@H]1O)c1ccccc1 | inactive |
| NC(=O)c1ccc(F)c2c1C[C@@H](N(C1CCC1)C1CCC1)CO2 | inactive |
| Nc1nc2c(cnn2CCCc2ccc(O)cc2)c2nc(-c3ccco3)nn12 | inactive |
| COc1cnc(-n2cnc(C)n2)c2[nH]cc(C(=O)C(=O)N3CCN(C(=O)c4ccccc4)CC3)c12 | inactive |
| COc1c(OC2OC(CO)C(O)C(O)C2O)ccc(O)c1C(=O)OCc1ccccc1O[C@@H]1O[C@H](CO)[C@@H](O)[C@H](O)[C@H]1O (stereo partly drawn) | inactive [at 17.4 µM] |
| CC(NCc1ccc(OCc2cccc(F)c2)cc1)C(N)=O (stereo not drawn) | inactive |
| Nc1ncnc2c1ncn2CCNCCCCCO | inactive |
| Cc1c(N2C(=O)c3ccc(C(=O)O)cc3C2=O)c(=O)n(-c2ccccc2)n1C | inactive |
| OC[C@H]1O[C@@H](Oc2ccc(O)c3cccc(O)c23)[C@H](O)[C@@H](O)[C@@H]1O | inactive |
| COc1cc(CCc2ccccc2)c(C(=O)O)c2c1CC(C(C)(C)O)O2 (stereo not drawn) | inactive |
| CC(=O)[C@H]1CC[C@H]2[C@@H]3CC=C4C[C@@H](OS(=O)(=O)O)CC[C@]4(C)[C@H]3CC[C@]12C | inactive |
| CC#C[C@@H](CC(=O)O)c1ccc(OCc2ccc(CN3CCC4(C=Cc5ccccc54)CC3)s2)cc1 | inactive |
